Sampled rows, rich in hits. Any-hit rate of the full collection: about 2.4%.
PfGluPho inh: PfG6PD (Plasmodium falciparum) enzyme inhibition. hit rate 0.78% among 350,000. inhibition, % at 20 µM. PfGluPho enzyme, NADPH resazurin-diaphorase fluorescence;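 active means inhibition reaching at least a set limit at 20 µM in the primary screen, cut at about 59% in these data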;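 further: 0% = DMSO wells with substrate and 100% = DMSO wells lacking glucose-6-phosphate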
A3G deaminase: APOBEC3G (human) deaminase inhibition; recombinant A3G, ssDNA deamination FAM/TAMRA fluorescence; inhibition, % at 20 µM; hit rate 0.28% among 330,000; AID 493012;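 active means inhibition of at least 40% at 20 µM, with no more than 30% in the related APOBEC3A deaminase screen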;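 further: plate controls were DMSO wells with A3G for no effect and wells lacking A3G enzyme for full effect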
Target sequence (Q9HC16 whole entry, looked up): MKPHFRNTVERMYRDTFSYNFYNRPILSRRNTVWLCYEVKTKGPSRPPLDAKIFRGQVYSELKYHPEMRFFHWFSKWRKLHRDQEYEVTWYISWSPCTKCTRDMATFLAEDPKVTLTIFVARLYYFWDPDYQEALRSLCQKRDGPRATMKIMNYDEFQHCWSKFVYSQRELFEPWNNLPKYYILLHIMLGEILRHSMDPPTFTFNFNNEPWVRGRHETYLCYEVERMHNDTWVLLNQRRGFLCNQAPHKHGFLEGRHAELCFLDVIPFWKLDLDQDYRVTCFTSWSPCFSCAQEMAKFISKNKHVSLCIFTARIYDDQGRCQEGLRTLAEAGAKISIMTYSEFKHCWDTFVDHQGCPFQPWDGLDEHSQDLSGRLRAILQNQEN
Yeast superoxide: lowers age-related superoxide in aged yeast cells; S. cerevisiae aged cells, superoxide DHE fluorescence; stronger effect = lower value; superoxide response (% of plate mean), % at 10 µM; hit rate 0.18% among 330,000;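 active means superoxide response under a set limit, about three screen SD below normal, cut at about 65% in these data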;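 further: yeast aged for seven days with compound at 30 °C before DHE staining; 100% = average MFI of all compound-treated wells on the plate with controls excluded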
APOBEC3A inh: blocks human APOBEC3A ssDNA deamination; hit rate 0.41% among 330,000; inhibition, % at 20 µM; AID 493011; recombinant A3A, FAM/TAMRA ssDNA deamination fluorescence; P31941;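 active means at least 40% inhibition at 20 µM here, with at most 30% in a related deaminase screen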;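 further: plate controls were A3A with DMSO for no effect and wells lacking A3A enzyme for full effect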
PfM18AAP inh: PfM18AAP enzyme inhibition. recombinant PfM18AAP, H-Glu-NHMec fluorogenic cleavage. inhibition, % at 7.35 µM. hit rate 1.2% among 290,000. AID 1822;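 active means inhibition above the campaign mean inhibition over all tested compounds plus 3 SD, cut at about 28% in these data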;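 further: 0% = plate median of test compound wells and 100% = 2 mM ZnCl2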
A3A conf: APOBEC3A (human) deaminase inhibition, confirmed; hit rate 63% among 1,400; inhibition, % at 20 µM; recombinant A3A, ssDNA deaminase UDG fluorescence assay; shares compounds with APOBEC3A inh;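 active means inhibition reaching a set limit, 80% of the first screen's cutoff, at 20 µM in any replicate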;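 further: plate controls were DMSO wells with A3A for no effect and wells lacking A3A enzyme for full effect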
UDG A3A counter: counter-screen for APOBEC3A inhibitors: UDG | shares compounds with APOBEC3A inh | UDG counterscreen, FAM/TAMRA uracil oligo fluorescence | inhibition, % at 20 µM | 1,000 tested, under 10 active; call rule not given here
Starred values were filed as active, the others as inactive; x = no result given.

SMILES	PfGluPho inh	A3G deaminase	Yeast superoxide	APOBEC3A inh	PfM18AAP inh	A3A conf	UDG A3A counter
S=C(NCc1ccco1)Nc1ccccn1	17	-9	116	-6	10	x	x
CCN(C(=O)COc1nc(C)cc(C)c1C#N)c1ccccc1	-9	10	92	59*	15	5	x
O=C(NCc1nnc(SCC(=O)N2CCCCC2)o1)c1ccc(F)cc1	-5	-3	89	0	-3	x	x
CCCc1nn2c(=O)cc(CSCC(=O)Nc3ccccc3OC)nc2s1	-13	-8	116	-6	-8	x	x
CCN(CC)CCOc1ccc2c(c1)C(=NO)c1cc(OCCN(CC)CC)ccc1-2	6	26	92	47*	-10	37*	-1
O=C1C2C3C=CC(C3)C2C(=O)N1c1ccncc1 (stereo unspecified)	3	-6	109	83*	-6	-8	-4
N#Cc1ccc(COC(=O)CC(NC(N)=O)c2ccc(Cl)cc2)cc1 (stereo unspecified)	5	-6	107	-2	-2	x	x
Cc1cc(C)c(C)c(S(=O)(=O)N2CCC(C(=O)Nc3ccc(S(=O)(=O)N4CCOCC4)cc3)CC2)c1C	9	4	106	41*	1	2	x
CCc1nc(CNC(=O)c2cc(OC)c(OC)c(OC)c2)no1	-8	20	96	48*	1	73*	-2
O=C1NC(SCCCF)=N/C1=C/c1ccc(-n2cncn2)cc1	-1	-4	96	-2	-5	x	x
Cc1ccc(-c2nc(Nc3cccc(O)c3)c3ccccc3n2)cc1	22	8	101	1	-4	x	x
O=C(COc1ncnc2sccc12)NC1CCCCC1	11	-5	x	1	x	x	x
CS(=O)(=O)Nc1cccc2[nH]ncc12	-3	-2	101	-2	2	x	x
Cc1ccc(S(=O)(=O)N(C)c2ccc(OC(=O)c3cccs3)cc2)cc1C	11	-9	70	-5	x	x	x
COc1ccc(CCNC(=O)CN(C2CCCCC2)S(C)(=O)=O)cc1OC	0	25	111	44*	-3	58*	5
COc1cc(/C=c2\sc3n(c2=O)CCCN=3)ccc1O	16	-3	91	3	0	x	x
C[n+]1ccccc1/C=C/c1ccc([N+](=O)[O-])cc1	13	23	99	57*	4	62*	x
O=C1NC(=O)C2(CCCCCC2)N1	1	x	x	x	x	x	x
O=C1NC(=O)/C(=C/c2cccc3ccccc23)S1	-30	-5	105	5	-1	x	x
Cc1ccc(-c2nnc(SCC(=O)N/N=C/c3ccc(C(=O)O)cc3)n2C2CCCCC2)cc1	-28	-4	103	-5	-1	x	x
O=C(NCCCN1CCOCC1)c1sc2cc(Cl)ccc2c1Cl	-11	-8	93	0	6	x	x
CCCn1c(N)c(C(=O)CN(C)CC(=O)Nc2cc(C)ccc2C)c(=O)[nH]c1=O	-10	-5	x	20	x	x	x
CC(=O)OC1C2CCC1C([N+]1(C)CCCCC1)CC2 (stereo unspecified)	6	8	120	73*	-2	73*	-1
COC(=O)C1=C(C)N(Cc2ccccc2)C(=NCCCCO)N[C@H]1c1cccc(C(F)(F)F)c1	4	9	91	44*	x	57*	-1
CCN1C(=NCCc2cccs2)N[C@@H](c2cccs2)C(C(=O)OC)=C1C	-2	6	91	53*	8	66*	-2
COc1ccc(CCCC(=O)Nc2cc(C)ccc2OC)cc1	17	11	106	60*	-5	28	x
COc1cccc(CN(C(=O)c2ccc([N+](=O)[O-])cc2)C2CCS(=O)(=O)C2)c1 (stereo unspecified)	-9	-4	101	-3	-3	x	x
Cc1ccc(C)c(NC(=O)Cn2cc(C(=O)C3CC3)c3ccccc32)c1	-10	18	105	71*	4	62*	4
CC(=O)c1cccc(NC(=O)c2cc(S(=O)(=O)N3CCCCC3)ccc2N2CCOCC2)c1	-4	x	x	x	x	x	x

Assay outcomes as filed in PubChem BioAssay.
